Structures are written as SMILES. Where “and” joins values, the source holds several entries; their conditions need not be identical. Identical values can stand only once. Inconclusive results are not listed. Calls of active or inactive are those of the source. Calls come from the whole dose curve.

The record followed here is PubChem BioAssay (NCATS).
Potency is the fitted concentration of half-maximal effect.

The test can be described thus: Primary qHTS to identify inhibitors of SARS-CoV-2 cell entry (AID 1645846). Note: nearly all actives have a fitted effect of over 45% in size. To be noted: SARS-CoV-2 pseudovirus cell entry assay, luminescence; activity change, negative = inhibition: at 57.1 µM (top of the series) unless noted; series mostly up to 57.1 µM. An excerpt:
Assay Provider: Wei Zheng, Ph.D.
National Center for Advancing Translational Sciences, National Institute of Health, Rockville, MD.
SARS-CoV-2 spike protein, within the viral envelope, mediates viral attachment and infection of host cells. The SARS-CoV-2 spike protein specifically binds to the host receptor ACE2 (Angiotensin-converting enzyme 2). This interaction promotes endocytosis of the viral particle, additional events lead to viral-host cell membrane fusion and release of the viral contents, allowing viral replication.
While SARS-CoV-2 requires BSL-3 facilities for live virus work, pseudotyped partices (PP) that incorporate SARS-CoV-2 spike proteins without replication elements could facilitate studies on viral entry mechanisms in a BSL-2 setting. This PP cell entry assay could also enable screening of small molecule compound libraries in BSL-2 setting to identify inhibitors of SARS-CoV-2 cell entry.
PROTOCOL TABLE (format as described by Inglese J, Shamu CE and Guy RK. 2007)
SEQUENCE No. (e.g., 1, 2, 3, etc.); […] (e.g., Cells, Incubation, Reagent, etc.); VALUE and DESCRIPTION.
1. Cells. Seed 1500 HEK293-ACE2 cells (Expi293F with stable expression of human ACE2) in 2 uL/well media (DMEM, 10% FBS, 1x L-glutamine, 1x Pen/Strep, 1 ug/ml puromycin) in white 1536-well assay plates (Greiner #782073).
2. Incubation. Incubate at 37C with 5% CO2 overnight (~16 h).
3. Compounds. Dispense 23 nL/well compounds in DMSO via pin transfer.
4. Incubation. Incubate for 1 hr at 37C 5% CO2.
5. Reagent. Dispense 2 uL/well of SARS-CoV-2-S pseudotyped particles. [a] PPs are produced with murine leukemia virus pseudotyping. [b] SARS-CoV-2-S is Wuhan-Hu-1 sequence (BEI #NR-52420) with C-terminal 19 amino acid truncation.
6. Centrifuge. […]
7. Incubation. Incubate at for 48 hr at 37C 5% CO2
8. Centrifuge. Remove supernatant with gentle centrifugation using a Blue Washer (BlueCat Bio).
9. Reagent. Dispense 4 uL/well of Bright-Glo Luciferase detection reagent (Promega #E2620).
10. Incubation. Incubate for 5 min at room temperature.
11. Detection. Read luminescence signal (Viewlux plate reader, PerkinElmer). Data was normalized with wells containing SARS-CoV-2-S PP as 100%, and wells containing bald PP (no fusion protein) as 0%.
Regarding `CCN1CCCC1CNC(=O)c1cc(S(=O)(=O)CC)c(N)cc1OC` (stereo not given), the activity change, negative = inhibition is 4.53% and -0.585%.
In the case of `C[C@](O)(CS(=O)(=O)c1ccc(F)cc1)C(=O)Nc1ccc(C#N)c(C(F)(F)F)c1`, the activity change, negative = inhibition was -4.4%.
As to `CCN(CC)CC#CCOC(=O)C(O)(c1ccccc1)C1CCCCC1` (stereo not given), the activity change, negative = inhibition was -28.2%.
As to `NS(=O)(=O)c1cc(C2(O)NC(=O)c3ccccc32)ccc1Cl` (stereo not given), the compound was called inactive.
As for `Oc1ccc(Cl)cc1`, the activity change, negative = inhibition is -1.58%.
On to `C[C@](N)(Cc1ccc(O)cc1)C(=O)O`, for which the outcome is “inactive [at 5.25 µM]”.
With `CCOC(=O)c1ccc(OCCN2C[C@H](O)[C@@H](O)[C@H](O)[C@H]2CO)cc1`, the activity change, negative = inhibition was determined as 0.637%.
On the same count and under the same terms, to `CCOc1cc(CC(=O)N[C@@H](CC(C)C)c2ccccc2N2CCCCC2)ccc1C(=O)O` belongs -13.4%.
As to `Cc1cnc(NC(=O)C2=C(O)c3ccccc3S(=O)(=O)N2C)s1`, the activity change, negative = inhibition is -28.9% and the Potency result is “inactive”.
As for `CC(C)Cc1ccc(CC(=O)O)cc1`, the result was inactive.
Same read-out and setting: then `COc1ccc2c(c1)c(CC(=O)OC/C=C(\C)CC/C=C(\C)CCC=C(C)C)c(C)n2C(=O)c1ccc(Cl)cc1`, with “inactive”.
Turning to `NC(N)=NS(=O)(=O)c1ccc(N)cc1`, the result was inactive.
Take `COc1ccc(C2CNC(=O)C2)cc1OC1CCCC1` (stereo not given): the activity change, negative = inhibition was 4.15% and -11.8%.
On the same count and under the same terms, then `NC(=O)c1ccccc1O`, with 1.57%; and `Cc1nnc(NS(=O)(=O)c2ccc(N)cc2)s1`, with 4.32% and -12.1%.
For `C=C(C)[C@H]1CN[C@H](C(=O)O)[C@H]1CC(=O)O`, the call was inactive.
Turning to `CC(C)(C)CC(C)(C)c1ccc(OCCOCC[N+](C)(C)Cc2ccccc2)cc1`, the Potency is 20 µM (active).
For the compound `COc1ccc2cccc(CCNC(C)=O)c2c1`, the activity change, negative = inhibition was -31% and the outcome was inactive.
On to `COc1ccc(C(=O)c2ccccc2O)c(O)c1`, for which the call was inactive.
In the case of `CC(C)(C)NCC(O)COc1cccc2c1C[C@H](O)[C@H](O)C2` (stereo not given in full), the activity change, negative = inhibition is 4.34%.
Turning to `O=c1[nH]c(=O)n([C@H]2C[C@H](O)[C@@H](CO)O2)cc1F`, the activity change, negative = inhibition is -90.3% and -94.8%.
Still for that read-out and setting: then `CC(=O)OC(C)OC(=O)C(C)c1ccc(-c2ccccc2)c(F)c1` (stereo not given), with -21.2%.
In the case of `CC1(C)O[C@@H]2C[C@H]3[C@@H]4C[C@H](F)C5=CC(=O)C=C[C@]5(C)[C@@]4(F)[C@@H](O)C[C@]3(C)[C@]2(C(=O)CO)O1`, the result was inactive and the activity change, negative = inhibition was -12.3%.
Take `CN1C(CSCC(F)(F)F)Nc2cc(Cl)c(S(N)(=O)=O)cc2S1(=O)=O` (stereo not given): the activity change, negative = inhibition is -21.3%.
On the same count and under the same terms, then `COC1CC(=C(c2cccs2)c2cccs2)C[N+](C)(C)C1` (stereo not given), with -29.5%; and `O=C1[C@@H]2[C@H]3CC[C@H](C3)[C@@H]2C(=O)N1CCCCN1CCN(c2ncccn2)CC1`, with -0.993%.
Take `Clc1cccc(C(c2ccc3nc[nH]c3c2)n2ccnc2)c1` (stereo not given): the compound was classed as inactive.
For the compound `CC(C)(Oc1ccc(C2CC2(Cl)Cl)cc1)C(=O)O` (stereo not given), the Potency entry was “inactive”.
As to `NC(N)=NC(=O)Cc1c(Cl)cccc1Cl`, the compound was called inactive.
Same read-out and setting: to `COc1cnc(NS(=O)(=O)c2ccc(N)cc2)nc1` belongs “inactive”.
On to `CN(C)CCOC(=O)C(c1ccccc1)C1(O)CCCC1` (stereo not given), for which the activity change, negative = inhibition was found to be 1%.
In the case of `CCOc1ccc(NS(=O)(=O)c2ccc(N)cc2)nn1`, the activity change, negative = inhibition was -12.4%.
As to `CC(C)Cc1ccc(C(C)C(=O)O)cc1` (stereo not given), the activity change, negative = inhibition was 0.301% and the result was inactive.
Consider `COc1cc2c(Nc3ccc(Br)cc3F)ncnc2cc1OCC1CCN(C)CC1`, for which the call was inactive.
Take `COCCCOc1ccnc(CS(=O)c2nc3ccccc3[nH]2)c1C` (stereo not given): the activity change, negative = inhibition amounted to 1.47%.
For `OCCc1ccccc1`, the outcome was inactive.
